How the values were obtained:
Assay in all cases: DAPPL (digital affinity profiling via proximity ligation, sequencing); 10 mM Tris-HCl pH 7.5, 50 mM NaCl, 1 mM DTT, 4% glycerol, room temperature, 30 min; GST-TFs on glutathione beads, 16-mer random dsDNA library, 0.1% formaldehyde crosslink after washing; high values mean tight binding
Details in all cases: protein: recombinant; tags: N-terminal GST; dsDNA, one strand shown
[1] = biological target: T1, FLI1 (Homo sapiens, UniProt Q01543 1-452)
T1 sequence: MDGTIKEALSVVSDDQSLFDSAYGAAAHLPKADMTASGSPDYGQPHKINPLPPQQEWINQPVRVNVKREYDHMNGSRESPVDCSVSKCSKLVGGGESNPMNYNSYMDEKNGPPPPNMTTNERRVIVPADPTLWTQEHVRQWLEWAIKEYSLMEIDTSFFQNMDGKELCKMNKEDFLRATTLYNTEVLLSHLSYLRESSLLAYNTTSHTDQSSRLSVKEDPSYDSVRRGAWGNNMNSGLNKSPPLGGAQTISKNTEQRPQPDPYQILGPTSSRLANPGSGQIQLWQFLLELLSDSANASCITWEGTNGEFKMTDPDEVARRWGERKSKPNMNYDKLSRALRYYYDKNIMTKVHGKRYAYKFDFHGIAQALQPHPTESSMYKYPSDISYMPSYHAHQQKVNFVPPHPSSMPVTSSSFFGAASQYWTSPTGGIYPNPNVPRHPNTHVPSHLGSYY
Outline: (§1)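 GST fusions of human transcription factors were expressed in yeast and captured with glutathione beads. Once given DNA barcodes and pooled alongside a tag-only sample, they were incubated for 30 min at room temperature with 200 nmole of a random double-stranded 16-mer DNA library in Tris/NaCl/DTT/glycerol buffer, then washed, crosslinked (0.1% formaldehyde), proximity-ligated, PCR-amplified and sequenced on an Illumina NextSeq500. The binding signal of each hexamer is its read frequency for a factor divided by its frequency for the tag-only sample.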

[2] = biological target: T2, ELK1 (Homo sapiens, UniProt P19419 1-428)
T2 sequence: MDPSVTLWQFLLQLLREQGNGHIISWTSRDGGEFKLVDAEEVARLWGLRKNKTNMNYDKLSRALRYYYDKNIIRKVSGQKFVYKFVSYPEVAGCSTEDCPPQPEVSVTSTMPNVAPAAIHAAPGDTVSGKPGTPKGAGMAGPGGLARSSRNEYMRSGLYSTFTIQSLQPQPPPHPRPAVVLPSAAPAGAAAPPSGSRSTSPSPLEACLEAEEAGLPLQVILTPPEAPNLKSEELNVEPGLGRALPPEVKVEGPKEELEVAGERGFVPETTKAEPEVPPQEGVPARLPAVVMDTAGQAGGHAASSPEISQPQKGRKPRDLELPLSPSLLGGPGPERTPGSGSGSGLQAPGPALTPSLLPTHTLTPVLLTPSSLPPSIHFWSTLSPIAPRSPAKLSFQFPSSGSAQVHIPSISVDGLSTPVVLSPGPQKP
Outline: as §1

[3] = biological target: T3, GABPA (Homo sapiens, UniProt Q06546 1-454)
T3 sequence: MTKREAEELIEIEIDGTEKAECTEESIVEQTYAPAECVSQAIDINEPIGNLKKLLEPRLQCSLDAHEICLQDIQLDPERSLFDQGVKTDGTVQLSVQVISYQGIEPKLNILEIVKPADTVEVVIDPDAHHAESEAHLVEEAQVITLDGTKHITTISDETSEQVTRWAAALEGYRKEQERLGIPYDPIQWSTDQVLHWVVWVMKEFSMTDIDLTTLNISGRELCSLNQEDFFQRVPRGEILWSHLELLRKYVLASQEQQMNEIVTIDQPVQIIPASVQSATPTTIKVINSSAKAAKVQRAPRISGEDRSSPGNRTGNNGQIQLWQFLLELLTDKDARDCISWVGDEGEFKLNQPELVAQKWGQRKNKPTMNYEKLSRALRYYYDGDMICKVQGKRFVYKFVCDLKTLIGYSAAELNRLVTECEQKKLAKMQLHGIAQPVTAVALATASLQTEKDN
Outline: as §1

[4] = biological target: T4, ERG (Homo sapiens, UniProt P11308 1-479)
T4 sequence: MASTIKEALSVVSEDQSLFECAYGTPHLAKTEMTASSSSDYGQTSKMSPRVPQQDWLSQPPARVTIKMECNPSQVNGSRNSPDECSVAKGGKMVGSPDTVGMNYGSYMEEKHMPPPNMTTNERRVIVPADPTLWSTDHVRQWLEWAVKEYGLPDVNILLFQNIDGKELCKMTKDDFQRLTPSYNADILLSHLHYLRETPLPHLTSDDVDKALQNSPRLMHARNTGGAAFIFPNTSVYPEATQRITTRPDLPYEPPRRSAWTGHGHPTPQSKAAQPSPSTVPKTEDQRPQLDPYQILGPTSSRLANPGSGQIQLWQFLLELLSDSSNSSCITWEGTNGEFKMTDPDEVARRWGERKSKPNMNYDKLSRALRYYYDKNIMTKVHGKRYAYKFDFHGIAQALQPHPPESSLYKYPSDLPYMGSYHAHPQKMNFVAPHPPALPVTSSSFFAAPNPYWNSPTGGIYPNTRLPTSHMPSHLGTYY
Outline: as §1

[5] = biological target: ELF1 (Homo sapiens, UniProt P32519 1-619)
Outline: as §1

[6] = biological target: T5, EHF (Homo sapiens, UniProt Q9NZC4 1-300)
T5 sequence: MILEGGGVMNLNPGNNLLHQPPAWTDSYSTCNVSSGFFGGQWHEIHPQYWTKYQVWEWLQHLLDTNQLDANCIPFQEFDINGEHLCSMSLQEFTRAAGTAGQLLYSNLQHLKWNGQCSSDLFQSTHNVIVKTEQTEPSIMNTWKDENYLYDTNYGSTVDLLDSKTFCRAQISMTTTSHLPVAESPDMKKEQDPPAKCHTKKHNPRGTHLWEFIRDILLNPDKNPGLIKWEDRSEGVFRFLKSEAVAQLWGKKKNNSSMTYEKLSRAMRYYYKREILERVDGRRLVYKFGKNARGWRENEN
Outline: as §1

[7] = biological target: SPI1 (Homo sapiens, UniProt P17947 1-270)
Outline: as §1

[8] = biological target: SPIB (Homo sapiens, UniProt Q01892 1-262)
Outline: as §1

[9] = biological target: T6, ELK3 (Homo sapiens, UniProt P41970 1-407)
T6 sequence: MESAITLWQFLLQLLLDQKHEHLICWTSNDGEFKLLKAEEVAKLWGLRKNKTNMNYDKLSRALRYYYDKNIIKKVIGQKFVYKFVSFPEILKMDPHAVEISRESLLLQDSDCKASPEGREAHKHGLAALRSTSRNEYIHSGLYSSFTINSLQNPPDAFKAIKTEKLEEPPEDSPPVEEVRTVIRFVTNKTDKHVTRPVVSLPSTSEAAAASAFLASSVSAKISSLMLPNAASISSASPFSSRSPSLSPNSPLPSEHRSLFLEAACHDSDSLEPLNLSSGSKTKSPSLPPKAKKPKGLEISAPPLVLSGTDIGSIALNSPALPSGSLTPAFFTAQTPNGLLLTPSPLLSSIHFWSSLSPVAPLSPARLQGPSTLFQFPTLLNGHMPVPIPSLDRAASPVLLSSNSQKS
Outline: as §1

Sequence of SPIB (Q01892 whole entry): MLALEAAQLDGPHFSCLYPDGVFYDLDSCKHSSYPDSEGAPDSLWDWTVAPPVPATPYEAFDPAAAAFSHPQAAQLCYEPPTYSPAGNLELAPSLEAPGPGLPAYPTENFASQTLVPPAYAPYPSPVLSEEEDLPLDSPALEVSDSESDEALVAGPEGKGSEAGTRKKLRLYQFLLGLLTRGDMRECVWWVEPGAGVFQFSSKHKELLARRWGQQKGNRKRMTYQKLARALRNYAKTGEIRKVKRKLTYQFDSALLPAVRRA
Sequence of ELF1 (P32519 whole entry): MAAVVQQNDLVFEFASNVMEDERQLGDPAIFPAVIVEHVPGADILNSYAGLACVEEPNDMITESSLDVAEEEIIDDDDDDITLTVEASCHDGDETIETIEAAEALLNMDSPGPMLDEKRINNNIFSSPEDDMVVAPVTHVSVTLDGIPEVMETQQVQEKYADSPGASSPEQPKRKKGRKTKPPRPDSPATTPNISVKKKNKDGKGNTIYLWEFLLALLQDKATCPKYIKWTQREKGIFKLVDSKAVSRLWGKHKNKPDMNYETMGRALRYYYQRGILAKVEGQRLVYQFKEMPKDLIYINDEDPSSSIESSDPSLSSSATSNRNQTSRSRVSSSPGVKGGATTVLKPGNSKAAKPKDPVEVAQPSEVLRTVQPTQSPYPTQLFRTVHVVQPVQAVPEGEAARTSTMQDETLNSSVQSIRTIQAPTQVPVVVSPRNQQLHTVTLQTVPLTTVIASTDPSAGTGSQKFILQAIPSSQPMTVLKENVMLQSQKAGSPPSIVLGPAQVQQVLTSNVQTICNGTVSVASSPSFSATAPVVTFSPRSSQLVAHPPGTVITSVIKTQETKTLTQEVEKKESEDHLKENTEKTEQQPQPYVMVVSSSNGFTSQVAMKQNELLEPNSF

Row | Sequence | binding signal [1] | binding signal [2] | binding signal [3] | binding signal [4] | binding signal [5] | binding signal [6] | binding signal [7] | binding signal [8] | binding signal [9]
1 | CGGTTC | 1.3 fold enrichment (6-mer frequency, TF over GST control) | 1.43 fold enrichment (6-mer frequency, TF over GST control) | 1.19 fold enrichment (6-mer frequency, TF over GST control) | 1.28 fold enrichment (6-mer frequency, TF over GST control) | 1.27 fold enrichment (6-mer frequency, TF over GST control) | 1.27 fold enrichment (6-mer frequency, TF over GST control) | 1.3 fold enrichment (6-mer frequency, TF over GST control) | 1.33 fold enrichment (6-mer frequency, TF over GST control) | 1.35 fold enrichment (6-mer frequency, TF over GST control)
2 | CACTAT | 1.23 fold enrichment (6-mer frequency, TF over GST control) | 1.18 fold enrichment (6-mer frequency, TF over GST control) | 1.31 fold enrichment (6-mer frequency, TF over GST control) | 1.18 fold enrichment (6-mer frequency, TF over GST control) | 1.26 fold enrichment (6-mer frequency, TF over GST control) | 1.16 fold enrichment (6-mer frequency, TF over GST control) | 1.25 fold enrichment (6-mer frequency, TF over GST control) | 1.17 fold enrichment (6-mer frequency, TF over GST control) | 1.24 fold enrichment (6-mer frequency, TF over GST control)
3 | CGGTCT | 1.24 fold enrichment (6-mer frequency, TF over GST control) | 1.15 fold enrichment (6-mer frequency, TF over GST control) | 1.1 fold enrichment (6-mer frequency, TF over GST control) | 1.18 fold enrichment (6-mer frequency, TF over GST control) | 1.15 fold enrichment (6-mer frequency, TF over GST control) | 1.15 fold enrichment (6-mer frequency, TF over GST control) | 1.13 fold enrichment (6-mer frequency, TF over GST control) | 1.16 fold enrichment (6-mer frequency, TF over GST control) | 1.18 fold enrichment (6-mer frequency, TF over GST control)
4 | CCGTAC | 1.39 fold enrichment (6-mer frequency, TF over GST control) | 1.25 fold enrichment (6-mer frequency, TF over GST control) | 1.33 fold enrichment (6-mer frequency, TF over GST control) | 1.3 fold enrichment (6-mer frequency, TF over GST control) | 1.45 fold enrichment (6-mer frequency, TF over GST control) | 1.33 fold enrichment (6-mer frequency, TF over GST control) | 1.22 fold enrichment (6-mer frequency, TF over GST control) | 1.15 fold enrichment (6-mer frequency, TF over GST control) | 1.28 fold enrichment (6-mer frequency, TF over GST control)
5 | TGAATG | 1.16 fold enrichment (6-mer frequency, TF over GST control) | 1.28 fold enrichment (6-mer frequency, TF over GST control) | 1.17 fold enrichment (6-mer frequency, TF over GST control) | 1.21 fold enrichment (6-mer frequency, TF over GST control) | 1.2 fold enrichment (6-mer frequency, TF over GST control) | 1.19 fold enrichment (6-mer frequency, TF over GST control) | 1.26 fold enrichment (6-mer frequency, TF over GST control) | 1.23 fold enrichment (6-mer frequency, TF over GST control) | 1.09 fold enrichment (6-mer frequency, TF over GST control)
6 | GAACAC | 1.25 fold enrichment (6-mer frequency, TF over GST control) | 1.19 fold enrichment (6-mer frequency, TF over GST control) | 1.13 fold enrichment (6-mer frequency, TF over GST control) | 1.17 fold enrichment (6-mer frequency, TF over GST control) | 1.19 fold enrichment (6-mer frequency, TF over GST control) | 1.12 fold enrichment (6-mer frequency, TF over GST control) | 1.16 fold enrichment (6-mer frequency, TF over GST control) | 1.2 fold enrichment (6-mer frequency, TF over GST control) | 1.08 fold enrichment (6-mer frequency, TF over GST control)
7 | TGCGAC | 1.2 fold enrichment (6-mer frequency, TF over GST control) | 1.25 fold enrichment (6-mer frequency, TF over GST control) | 1.21 fold enrichment (6-mer frequency, TF over GST control) | 1.26 fold enrichment (6-mer frequency, TF over GST control) | 1.22 fold enrichment (6-mer frequency, TF over GST control) | 1.13 fold enrichment (6-mer frequency, TF over GST control) | 1.24 fold enrichment (6-mer frequency, TF over GST control) | 1.27 fold enrichment (6-mer frequency, TF over GST control) | 1.16 fold enrichment (6-mer frequency, TF over GST control)

— PMC7862700, “An all-to-all approach to the identification of sequence-specific readers for epigenetic DNA modifications on cytosine”
